Experimental data as given in PubChem BioAssay (NCI).
Where “and” joins values, the source holds several entries; their conditions need not be identical. Identical values can stand only once. The panel holds about 83,000 compounds, 20% with a hit somewhere; the sample as a whole holds those more often.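 Single-dose data. Exposure time 48 hours. Values below 10 considered active.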 Calls of active or inactive are those of the source.

Tested on: SK-MEL-5 melanoma
Experiment: NCI-60 one-dose screen, 48 h (100 = growth as untreated, 0 = no growth, -100 = all killed)
Details: 10 µM unless noted

SMILES	growth
Clc1ccc(Nc2nc(Nc3ccc(Cl)cc3)nc(Nc3ccc(-c4cc(-c5cccc(Cl)c5)on4)cc3)n2)cc1	88% (inactive)
N#Cc1ccccc1-c1ccc(Cn2c(-c3cscn3)nc3c(Cl)cccc32)cc1	55.3% (inactive)
O=C(NNc1ccccc1)c1ccccc1	98.8% (inactive) and 100% (inactive)
CCOc1ccc(N2C(N)=NC(N)=NC2(C)C)cc1	4.48% (active) and 102% (inactive)
O=C1c2cc3c(cc2-c2c1c1ccc(Cl)cc1c(=O)n2CCCn1ccnc1)OCO3	-93% (active)

Tested on: UACC-62 melanoma
Experiment: as above
Details: 10 µM unless noted

SMILES	growth
Cc1ccc(C(=O)Nc2ccc(CN3CCN(C)CC3)c(C(F)(F)F)c2)cc1C#Cc1cnc(N)cc1C#N	-38.5% (active)
COc1cc(/C=C(/c2ccccc2)[N+](=O)[O-])c(OC)c2c1OCO2	-29.2% (active)
C[C@@H]1CC[C@@H]2[C@@H]1[C@H](OC(=O)/C=C/c1ccccc1)[C@]1(c3ccccc3)C[C@@H](NC(=O)CO)[C@@]2(C)O1	71.7% (inactive)
Nc1ccc(-c2nc3ccc4[nH]ncc4c3c3c2CCCC3)cc1F	14.5% (inactive)
C=C1CCC2C3(C)COC(c4ccc(NC(C)=O)cc4)OC3CCC2(C)C1C/C=C1/C(=O)OCC1O (stereo not drawn)	81% (inactive)
Cc1c(C(C)(C)O)cn2ncnc(Oc3ccc(NC(=O)Nc4ccc(Cl)c(C(F)(F)F)c4)cc3)c12	55.5% (inactive)
Cc1ccccc1SSc1ccccc1C	78.8% (inactive)
O=C(CC1(O)C(=O)Nc2ccc(Br)cc21)c1ccc(Cl)cc1 (stereo not drawn)	98.1% (inactive)
O/N=C(/c1ccccc1)c1ccc2c3c(cccc13)CC2	84.6% (inactive) and 74.7% (inactive)
Cc1ccc(/C=C2\COc3ccc(O)c(O)c3C2=O)cc1	-19.7% (active)
CC1(Cc2ccccc2)CC2=C(C(=O)O1)C(c1ccccc1)NC(=O)N2 (stereo not drawn)	91.5% (inactive)
[Cu+].[NH-][C@H]1C[N-]C(=O)[C@H]([C@H]2CCN=C(N)N2)[N-]C(=O)/C(=C\NC(N)=O)[N-]C(=O)[C@H](CNC(=O)C[C@@H](N)CCCN)[N-]C(=O)[C@H](CO)[N-]C1=O	92.1% (inactive)
S=c1nc(CS)[nH]c2ccccc12	90.6% (inactive)
Cc1oc2c(Cc3ccc(NC(=O)c4ccc(Cl)cc4)cc3)ncnc2c1C(=O)NO	89.9% (inactive)
COc1ccc2c(c1)CCNC21C(=O)Nc2c(Br)cc(Br)cc21 (stereo not drawn)	86.6% (inactive)
COC(=O)c1nc(-c2ccccc2)oc1S(=O)(=O)N(C)CCO	77.2% (inactive)
[2H]C([2H])([2H])Oc1cccc(/C=C/C(=O)/C=C(/C=C/c2cccc(OC([2H])([2H])[2H])c2OC([2H])([2H])[2H])OB(F)F)c1OC([2H])([2H])[2H]	66.6% (inactive)
N#Cc1ccccc1OCC(=O)Nc1nc2c(s1)COc1ccccc1-2	82.4% (inactive)
COc1cc(/C=C2/C=C(c3ccc(C(C)(C)C)cc3)N(CCc3ccc(S(N)(=O)=O)cc3)C2=O)cc(OC)c1OC	59% (inactive)

SMILES	growth
Nc1n[nH]c2cccc(C#Cc3cccc(NC(=O)c4ccc(N5CCOCC5)c(C(F)(F)F)c4)c3)c12	-5.9% (active)
Cc1nn(-c2nc(-c3cc4ccccc4oc3=O)cs2)c(C)c1N=Nc1ccccc1	86.6% (inactive)
Cc1nnc(NS(=O)(=O)c2ccc(N=Nc3ccc(N)nc3N)cc2)s1	97% (inactive) and 111% (inactive)
COc1ccc(-c2csc(NC(=O)CN3CCN(CCO)CC3)n2)cc1NS(=O)(=O)c1cccc2c(N(C)C)cccc12	89% (inactive)
C=C(c1ccc(C(=O)O)cc1)c1cc2c(cc1C)C(C)(C)CCC2(C)C	74.3% (inactive) and 58.7% (inactive)
O=[N+]([O-])c1cc(C(F)(F)F)ccc1Sc1ccc(C(F)(F)F)cc1[N+](=O)[O-]	77.8% (inactive)
COc1ccc2c(O)c(/C=C3\N=Nc4nc(C)ccc43)oc2c1CC1CCNCC1	-26.3% (active)
Cc1ccc(Nc2nc(-c3cc(O)c(C)c(C)c3O)cs2)cc1	92.7% (inactive)
COc1cc(N=Nc2ccc(O)c3ncccc23)c2ncccc2c1	6.71% (active)
CCCCCCCC/C=C\CCCCCCCCOc1ccccc1CC(=O)NCC[N+]1(C)CCOCC1	68% (inactive)
Nc1ccc(S(=O)(=O)c2ccc(N)cc2)cc1	98.7% (inactive) and 104% (inactive)
C[C@]12CCc3c(ccc4cc(O)ccc34)[C@@H]1C[C@H](O)[C@@H]2O	88.6% (inactive)
COc1ccc(C(c2cc(OC)c(OC)c(OC)c2)n2ccnc2)cc1O (stereo not drawn)	36.5% (inactive)
CN(C)CCCn1c2c(c3ccc(N4CCNCC4)cc3c1=O)C(=O)c1ccccc1-2	51.8% (inactive)
Clc1ccc(Nc2nc(Nc3ccc(Cl)cc3)nc(Nc3ccc(-c4cc(-c5cccc(Cl)c5)on4)cc3)n2)cc1	105% (inactive)
N#Cc1ccccc1-c1ccc(Cn2c(-c3cscn3)nc3c(Cl)cccc32)cc1	75% (inactive)
O=C(NNc1ccccc1)c1ccccc1	29.6% (inactive) and 30.9% (inactive)
CCOc1ccc(N2C(N)=NC(N)=NC2(C)C)cc1	41.4% (inactive) and 95.4% (inactive)
O=C1c2cc3c(cc2-c2c1c1ccc(Cl)cc1c(=O)n2CCCn1ccnc1)OCO3	-57.7% (active)
